This note sets out measurements from PubChem BioAssay (NCATS).

Where “and” joins values, the source holds several entries; their conditions need not be identical. Equal entries are not always repeated. Records with an inconclusive call do not appear. Unmarked numbers belong to inactive results. Calls of active or inactive are those of the source. Unless noted, calls come from the whole dose curve.

Chain of Peroxisome proliferator-activated receptor delta (Homo sapiens) (Q03181 whole entry, looked up): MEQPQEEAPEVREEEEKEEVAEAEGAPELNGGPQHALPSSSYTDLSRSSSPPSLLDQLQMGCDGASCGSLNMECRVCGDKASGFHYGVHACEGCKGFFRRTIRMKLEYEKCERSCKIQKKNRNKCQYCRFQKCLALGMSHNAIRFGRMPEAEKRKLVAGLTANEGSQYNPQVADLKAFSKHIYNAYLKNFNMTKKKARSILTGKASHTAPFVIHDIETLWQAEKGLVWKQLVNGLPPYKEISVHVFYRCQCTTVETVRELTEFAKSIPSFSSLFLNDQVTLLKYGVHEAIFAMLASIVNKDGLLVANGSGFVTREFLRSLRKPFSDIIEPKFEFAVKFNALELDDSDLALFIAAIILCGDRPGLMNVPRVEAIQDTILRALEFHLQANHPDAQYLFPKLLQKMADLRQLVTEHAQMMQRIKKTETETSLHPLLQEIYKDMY
Chain of Glucocorticoid receptor (Homo sapiens) (P04150 whole entry, looked up): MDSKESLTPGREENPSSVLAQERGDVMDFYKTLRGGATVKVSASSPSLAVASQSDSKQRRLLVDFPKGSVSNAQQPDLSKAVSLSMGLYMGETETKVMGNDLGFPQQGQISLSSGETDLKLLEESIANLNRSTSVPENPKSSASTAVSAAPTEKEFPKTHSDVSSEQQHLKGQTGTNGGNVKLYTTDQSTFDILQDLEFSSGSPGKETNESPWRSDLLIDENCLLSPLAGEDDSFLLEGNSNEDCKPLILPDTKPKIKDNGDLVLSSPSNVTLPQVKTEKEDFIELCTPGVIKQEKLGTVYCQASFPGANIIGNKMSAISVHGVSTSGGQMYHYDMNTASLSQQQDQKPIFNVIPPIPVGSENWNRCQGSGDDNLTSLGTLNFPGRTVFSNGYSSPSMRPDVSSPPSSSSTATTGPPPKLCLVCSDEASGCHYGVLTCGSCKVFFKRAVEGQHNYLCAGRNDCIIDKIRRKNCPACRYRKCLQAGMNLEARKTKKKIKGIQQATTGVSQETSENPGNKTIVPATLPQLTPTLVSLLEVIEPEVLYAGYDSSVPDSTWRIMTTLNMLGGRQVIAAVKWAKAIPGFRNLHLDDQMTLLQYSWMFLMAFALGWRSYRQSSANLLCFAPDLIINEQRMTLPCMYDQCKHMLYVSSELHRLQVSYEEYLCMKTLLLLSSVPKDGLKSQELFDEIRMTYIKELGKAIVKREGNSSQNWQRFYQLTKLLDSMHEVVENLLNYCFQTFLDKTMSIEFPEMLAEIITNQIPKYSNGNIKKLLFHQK

One assay addresses Glucocorticoid receptor (Homo sapiens) (UniProt P04150). In words: qHTS assay for small molecule agonists of glucocorticoid receptor signaling (AID 588532; active = well fitted curve in the direction sought with a large enough effect in the signal ratio, with a control signal flat; the % refers to the signal ratio;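 note: 100% = dexamethasone at 0.1 µM and 0% = DMSO only wells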). Particulars: HeLa MMTV-bla, beta-lactamase ratio, agonist, 18 h; hits give high values; percent of dexamethasone control, DMSO zero. The gist of the method: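 Titration series, up to 92 uM, applied to GRE-bla HeLa cells for 18 h at 37 C. Detection by CCF4 FRET substrate after 2 h at RT.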
For the molecule `CCOP(=S)(OCC)Oc1cc(C)nc(C(C)C)n1`, the activation is -2.71%.
As for `CC(C)(C)CC(C)(C)c1ccc(O)cc1`, the activation is 4.7%.
As to `C[C@H]1O[C@@H](O[C@H]2[C@@H](O)C[C@H](O[C@H]3[C@@H](O)C[C@H](O[C@H]4CC[C@@]5(C)[C@H](CC[C@@H]6[C@@H]5CC[C@]5(C)[C@@H](C7=CC(=O)OC7)CC[C@]65O)C4)O[C@@H]3C)O[C@@H]2C)C[C@H](O)[C@@H]1O`, the activation was -14.2%.
In the case of `N[C@@H](Cc1ccc(N(CCCl)CCCl)cc1)C(=O)O`, the activation is 7.11% and 5.34%.
The same measure, in the same setting: to `Oc1ccc(Cl)cc1Cc1ccccc1` belongs -0.163% and -0.754%.

For a further assay the target is unchanged. In words: qHTS assay for small molecule antagonists of glucocorticoid receptor signaling (AID 588533; active = well fitted inhibition curve with a large enough effect in the signal ratio, with a control signal flat, not every such curve was filed as active; the % refers to the signal ratio;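 note: cells stimulated with 2 nM dexamethasone as agonist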; note: potency is the fitted concentration of half-maximal effect; for activity change, negative = inhibition: % is set by controls: 0 for no effect and ±100 for the full control effect). Particulars: HeLa MMTV-bla, GRE beta-lactamase ratio, antagonist mode, 18 h; series mostly up to 76.8 µM; activity change, negative = inhibition: at the top concentration. The gist of the method: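 Antagonist-mode qHTS: compound titrations added to GRE-bla HeLa cells, then dexamethasone 2 nM final; 18 h, 37 C. CCF4 FRET fluorescence normalized to dexamethasone and DMSO; IC50 from Hill fit.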
(In qHTS, concentration-response curves come from the screen itself.)
`CCOP(=S)(OCC)Oc1cc(C)nc(C(C)C)n1`: the Potency result is “inactive”.
For the molecule `C[C@H]1O[C@@H](O[C@H]2[C@@H](O)C[C@H](O[C@H]3[C@@H](O)C[C@H](O[C@H]4CC[C@@]5(C)[C@H](CC[C@@H]6[C@@H]5CC[C@]5(C)[C@@H](C7=CC(=O)OC7)CC[C@]65O)C4)O[C@@H]3C)O[C@@H]2C)C[C@H](O)[C@@H]1O`, the Potency was 355 nM (active).
Turning to `N[C@@H](Cc1ccc(N(CCCl)CCCl)cc1)C(=O)O`, the “activity change, negative = inhibition” value is -7.05%.
On the same count and under the same terms, to `Oc1ccc(Cl)cc1Cc1ccccc1` belongs -8.64%.

Another assay has as its target Peroxisome proliferator-activated receptor delta (Homo sapiens) (UniProt Q03181). Kind of assay: qHTS assay for small molecule agonists of peroxisome proliferator-activated receptor delta signaling (AID 588534).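 Note: 0% = DMSO basal wells and 100% = positive control agonist at 10 µM.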 Particulars: HEK293T PPARdelta-UAS-bla, beta-lactamase ratio, 18 h; series mostly up to 76.7 µM; activation: at the top concentration. In outline:
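Fluorescence from CCF4 substrate cleavage by beta-lactamase reporter, read 2 hrs at RT, measured agonist activity. Compounds were tested with 18 hrs exposure at 37 C. Concentration-response data fitted to Hill equation.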
On to `CS(=O)(=O)OCCCCOS(C)(=O)=O`, for which the result was inactive.
In the case of `CCOP(=S)(OCC)Oc1cc(C)nc(C(C)C)n1`, the result was inactive.
On the same count and under the same terms, to `NC(=O)N/N=C/c1ccc([N+](=O)[O-])o1` belongs “inactive”; to `C[C@@H]1C[C@H]2[C@@H]3CCC4=CC(=O)C=C[C@]4(C)[C@@]3(F)[C@@H](O)C[C@]2(C)[C@@]1(O)C(=O)CO`, “inactive”.
As for `CC(C)(C)CC(C)(C)c1ccc(O)cc1`, the “activation” value was -0.184%.
Consider `Cc1cn([C@H]2C[C@H](N=[N+]=[N-])[C@@H](CO)O2)c(=O)[nH]c1=O`, for which the outcome was inactive.
As to `C#C[C@]1(O)CC[C@H]2[C@@H]3CCC4=Cc5oncc5C[C@]4(C)[C@H]3CC[C@@]21C`, the “activation” value was -7.72%.
With `CN(C)/N=N/c1nc[nH]c1C(N)=O`, the “activation” value was -8.63%.
In the case of `NC[C@H](O)c1ccc(O)c(O)c1`, the “activation” value is -0.766%.
Consider `Cc1ccc(C)c(OCCCC(C)(C)C(=O)O)c1`, for which the outcome was inactive.
In the case of `CCc1nc(N)nc(N)c1-c1ccc(Cl)cc1`, the “activation” value was -6.99%.
Take `CCCc1cc(=O)[nH]c(=S)[nH]1`: the result was inactive.
For `C[C@](N)(Cc1ccc(O)c(O)c1)C(=O)O`, the “activation” value was -2.32%.
Turning to `Cc1ccnc2c1NC(=O)c1cccnc1N2C1CC1`, the “activation” value was 3.89%.
In the case of `COc1cccc2c1C(=O)c1c(O)c3c(c(O)c1C2=O)C[C@@](O)(C(=O)CO)C[C@@H]3O[C@H]1C[C@H](N)[C@H](O)[C@H](C)O1`, the outcome was inactive.
`OC(Cn1cncn1)(Cn1cncn1)c1ccc(F)cc1F`: the “activation” value is -1.07%.
For `Nc1cc(-c2ccncc2)c[nH]c1=O`, the “activation” value is -3.57%.
On to `Cn1cnc([N+](=O)[O-])c1Sc1ncnc2nc[nH]c12`, for which the result was inactive.
Consider `CC[C@H](C)C(=O)O[C@H]1C[C@@H](C)C=C2C=C[C@H](C)[C@H](CC[C@@H]3C[C@@H](O)CC(=O)O3)[C@H]21`, for which the “activation” value was -12.1%.
Take `CCCN(CCC)S(=O)(=O)c1ccc(C(=O)O)cc1`: the outcome was inactive.
For `CN(C)CCCN1c2ccccc2Sc2ccc(Cl)cc21`, the “activation” value was -3.8%.
For the molecule `N=C(N)c1ccc(OCCCCCOc2ccc(C(=N)N)cc2)cc1`, the “activation” value was -13.6%.
With `CCCCOCCOCCOCc1cc2c(cc1CCC)OCO2`, the result was inactive.
Regarding `Cc1ncc([N+](=O)[O-])n1CCO`, the “activation” value is 0.45%.
As to `OCCOCCN1CCN(C(c2ccccc2)c2ccc(Cl)cc2)CC1` (stereo not drawn), the “activation” value was -7.55%.
As for `Oc1ccc(Cl)cc1Cc1ccccc1`, the result was inactive.
Consider `O=c1[nH]cnc2c1ncn2[C@H]1CC[C@@H](CO)O1`, for which the result was inactive.
Same read-out and setting: the entry for `Nc1ccc(O)c(C(=O)O)c1` is “inactive”; for `O=C1NC(=O)C(c2ccccc2)(c2ccccc2)N1` it is “inactive”.
